# Test results as given in PubChem BioAssay (NCATS).
# Results filed as inconclusive are left out. Active and inactive are the calls of the source. Calls follow the shape of the dose curve; as a rule, active = well fitted cell-killing curve with a large enough effect; inconclusive = small, poorly fitted or top-dose-only effect, or effect the other way; inactive = no such curve, though single readings can be large or run the other way.
# Assay: Quantitative High-Throughput drug screen in 47 multiple myeloma cell lines against the NCATS MIPE library collection: SKMM1_PLB cell viability assay (AID 1919863); also: nearly all actives have a fitted effect of over 35% in size; as to viability: series mostly up to about 46 µM
# Conditions: SKMM1 myeloma viability, CellTiter-Glo ATP, 48 h; viability: stronger effect = lower value
# Excerpt: PI: Beverly A. Mock Ph.D.
# Laboratory of Cancer Biology and Genetics,
# Center for Cancer Research, National Cancer Institute,
# National Institute of Health, Bethesda, Maryland
# Drug resistance and disease progression are common in multiple myeloma (MM) patients, underscoring the need for new therapeutic combinations. […] We hypothesized that effective combinations would reduce MYC expression and enhance p16 activity. […] These preclinical data identify potentially useful drug combinations for evaluation in drug-resistant MM and reveal potential mechanisms of combined drug sensitivity.
# Described herein is the primary MIPE qHTS used to cherrypick compounds. Validated compounds were then further tested for potential synergistic activiy.
# [1] Peat TJ, Gaikwad SM, Dubois W, Gyabaah-Kessie N, Zhang S, Gorjifard S, Phyo Z, Andres M, Hughitt VK, Simpson RM, Miller MA, Girvin AT, Taylor A, Williams D, D'Antonio N, Zhang Y, Rajagopalan A, Flietner E, Wilson K, Zhang X, Shinn P, Klumpp-Thomas C, McKnight C, Itkin Z, Chen L, Kazandijian D, Zhang J, Michalowski AM, Simmons JK, Keats J, Thomas CJ, Mock BA. Drug combinations identified by high-throughput screening promote cell cycle transition and upregulate Smad pathways in myeloma. Cancer Lett. 2023 Aug 1;568:216284. doi: 10.1016/j.canlet.2023.216284. Epub 2023 Jun 24. PMID: 37356470; PMCID: PMC10408729.
# SEQUENCE No. (e.g., 1, 2, 3, etc.); […] (e.g., Cells, Incubation, Reagent, etc.); VALUE and DESCRIPTION.
# 1; Cells; 5 uL; white, solid bottom 1536-well Greiner assay plate.
# 2; Compounds; 23 nL; Kalypsis pin tool (Wako USA) equipped with a 1536-well pin head to transfer to the assay plates.
# 3; Incubation; 48 hours; 37C incubation.
# 4; Reagent;5uL; CellTiter Glo (Promega).
# 5; Detector; 425V; Luminescence; Viewlux PerkinElmer.
# NOTES (numbers refer to Sequence numbers above)
# 1. The cell-based screening methods employed in this study were like those previously published. Briefly, the corresponding myeloma cell lines were screened in 1,536-well plates with 500 cells, 5-uL per well for inhibition of cell viability (assessed by measuring ATP levels with CellTiterGlo).
# 2. NCATS MIPE 4.0 library of approved and investigational drugs were added using the Kalypsis pin tool. Wells treated with DMSO only for 100% viability and media only for 0% viability were used as controls.
# 3. The assay plates were covered and incubated for 48 hours in a 37C, 5% CO2 incubator with controlled humidity.
# 4. After 48 hours, CellTilter-GloTM luminescent substrate mix (Promega) reagent was added to the assay plate and plates we incubated for 5 min at room temperature.
# 5. Signal was measured as median relative luminescence units on a ViewLux (PerkinElmer) multiplate reader.
# [1] Heske CM, Davis MI, Baumgart JT, Wilson K, Gormally MV, Chen L, Zhang X, Ceribelli M, Duveau DY, Guha R, Ferrer M, Arnaldez FI, Ji J, Tran HL, Zhang Y, Mendoza A, Helman LJ, Thomas CJ. Matrix Screen Identifies Synergistic Combination of PARP Inhibitors and Nicotinamide Phosphoribosyltransferase (NAMPT) Inhibitors in Ewing Sarcoma. Clin Cancer Res. 2017 Dec 1;23(23):7301-7311. doi: 10.1158/1078-0432.CCR-17-1121. Epub 2017 Sep 12. PMID: 28899971; PMCID: PMC6636827.
# Potency is read from the fitted curve at half-maximal effect.
Compound,Potency,viability
CC[C@@]1([C@@H]2O[C@@H]([C@H]3O[C@@](O)(CO)[C@H](C)C[C@H]3C)C[C@H]2C)CC[C@H]([C@]2(C)CC[C@]3(C[C@H](O)[C@@H](C)[C@@H]([C@@H](C)[C@@H](OC)[C@H](C)C(=O)O)O3)O2)O1,0.323 µM (active),
NC(=O)c1ncn([C@@H]2O[C@H](CO)[C@@H](O)[C@@H]2O)c1O,,102% (inactive)
CS[C@H]1SC[C@@H]2C(=O)N(C)[C@H](C(C)C)C(=O)OC[C@H](NC(=O)c3cnc4ccccc4n3)C(=O)N[C@H](C)C(=O)N(C)[C@@H]1C(=O)N(C)[C@H](C(C)C)C(=O)OC[C@H](NC(=O)c1cnc3ccccc3n1)C(=O)N[C@H](C)C(=O)N2C,0.0093 µM (active),
C[C@@H]1CC[C@@]2(OC1)OC1CC3C4CC=C5CC(O)CCC5(C)C4CCC3(C)C1[C@@H]2C (stereo not given in full),,155% (inactive)
Cc1cnc(Nc2ccc(N3CCN(C)CC3)cc2)nc1Nc1cccc(S(=O)(=O)NC(C)(C)C)c1,3.32 µM (active),
C[C@](Cc1c[nH]c2ccccc12)(NC(=O)OC1C2CC3CC(C2)CC1C3)C(=O)NC[C@H](NC(=O)CCC(=O)O)c1ccccc1 (stereo not given in full),,114% (inactive)
CCN(CC)Cc1ccc2cc(COC(=O)Nc3ccc(C(=O)NO)cc3)ccc2c1,0.935 µM (active),
CC(=O)O[C@H]1C[C@@H]2CC[C@H]3[C@H]4C[C@H]([N+]5(C)CCCCC5)[C@@H](OC(C)=O)[C@@]4(C)CC[C@@H]3[C@@]2(C)C[C@H]1[N+]1(C)CCCCC1,,128% (inactive)
CCC(C=C[C@@H]1OC(=O)C=C[C@H]1C)=C[C@H](C)CC=CC(C)=C[C@@H](C)C(=O)[C@@H](C)[C@H](O)[C@@H](C)CC(C)=CC(=O)O,0.022 µM (active),
COc1cc([C@@H]2c3cc4c(cc3[C@@H](O[C@@H]3O[C@@H]5CO[C@@H](c6cccs6)O[C@@H]5[C@H](O)[C@@H]3O)[C@H]3COC(=O)[C@H]23)OCO4)cc(OC)c1O,5.26 µM (active),
O=C(Nc1ccc(Oc2ccnc3[nH]ccc23)c(F)c1)c1cccn(-c2ccc(F)cc2)c1=O,18.7 µM (active),
C[C@H](CCC(=O)O)[C@H]1CC[C@H]2[C@@H]3[C@H](O)C[C@@H]4C[C@H](O)CC[C@]4(C)[C@@H]3CC[C@]12C,,131% (inactive)
CC(C)c1cc(C(C)C)c(CC(=O)NS(=O)(=O)Oc2c(C(C)C)cccc2C(C)C)c(C(C)C)c1,26.4 µM (active),
CCc1cc(C(C)=NOCc2ccc(C3CCCCC3)c(C(F)(F)F)c2)ccc1CN1CC(C(=O)O)C1,18.7 µM (active),
CCc1cnn2c(NCc3ccc[n+]([O-])c3)cc(N3CCCC[C@@H]3CCO)nc12,0.0332 µM (active),
Cc1coc2c1C(=O)C(=O)c1c-2ccc2c(C)cccc12,14.8 µM (active),
CNC(=O)c1cccc(-c2ccc3c(N4CCOC[C@H]4C)nc(N4CCOC[C@H]4C)nc3n2)c1,0.0662 µM (active),
CNC(=O)c1ccc(Nc2cc(Nc3ccccc3S(=O)(=O)C(C)C)c3cc[nH]c3n2)nc1,18.7 µM (active),
Cc1onc(-c2ccccc2)c1C(=O)N[C@@H]1C(=O)N2[C@@H](C(=O)O)C(C)(C)S[C@@H]12,,123% (inactive)
N#Cc1ccc(COC[C@H]2O[C@@H](n3c(NCc4ccc(Cl)c(Cl)c4)nc4c(N)ncnc43)[C@@H](O)[C@@H]2O)cc1,2.96 µM (active),

Compound,Potency,viability
CC(C)(C)[N+]([O-])=Cc1ccc(S(=O)(=O)O)cc1S(=O)(=O)O,,115% (inactive)
C[C@@H](Oc1ccc2[nH]nc(C=Cc3cnn(CCO)c3)c2c1)c1c(Cl)cncc1Cl,26.4 µM (active),
Cn1cc(-c2ccc3ncc(Cc4ccc5ncccc5c4)n3n2)cn1,2.09 µM (active),
CC(C)Oc1ccc(C(=O)N[C@H](CNC(=O)CN(C)C)Cc2ccc(-c3cn4cccc([C@H](C)O)c4n3)cc2)cc1Cl,0.296 µM (active),
O=C1c2c(O)cccc2[C@@H]([C@@H]2O[C@H](CO)[C@@H](O)[C@H](O)[C@H]2O)c2cc(CO)cc(O)c21,,153% (inactive)
CC1(C)O[C@@H]2C[C@H]3[C@@H]4CCC5=CC(=O)C=C[C@]5(C)[C@@H]4[C@@H](O)C[C@]3(C)[C@]2(C(=O)CO)O1,,142% (inactive)
Cn1cnc2c(F)c(Nc3ccc(Br)cc3F)c(C(=O)NOCCO)cc21,,115% (inactive)
CN[C@H]1[C@@H](O)[C@@H]2O[C@@H]3O[C@H](C)CC(=O)[C@]3(O)O[C@@H]2[C@@H](NC)[C@H]1O,10.5 µM (active),
O=C(CN1C(=O)C2(CCCC2)NC[C@H]1c1cc(F)cc(F)c1)Nc1ccc2c(c1)C[C@@]1(C2)C(=O)Nc2ncccc21,,120% (inactive)
CC(=O)ON=C1C(c2c(O)[nH]c3cc(Br)ccc23)=Nc2ccccc21,18.7 µM (active),
COc1cc2c(Nc3ccc(Cl)c(Cl)c3F)ncnc2cc1OCC1C[C@@H]2CN(C)C[C@H]2C1,5.9 µM (active),
COc1cc([C@@H]2c3cc4c(cc3[C@H](O)[C@H]3COC(=O)[C@@H]23)OCO4)cc(OC)c1OC,0.059 µM (active),
CC[C@H](CC[C@@H](C)[C@H]1CC[C@H]2[C@@H]3CC=C4C[C@@H](O)CC[C@]4(C)[C@@H]3CC[C@]12C)C(C)C,,106% (inactive)
OCCNC1CCCc2c1[nH]c1ccc(-c3ccccc3)cc21 (stereo not given),26.4 µM (active),
O=C(CCCCCCC(=O)Nc1cccnc1)NO,5.9 µM (active),
COC(=O)C=CC(=O)OC,,144% (inactive)
COC[C@H](NC(=O)c1cnc(C)s1)C(=O)N[C@@H](COC)C(=O)N[C@@H](Cc1ccccc1)C(=O)[C@@]1(C)CO1,0.372 µM (active),
CCCCCN=C(N)NN=Cc1c[nH]c2ccc(OC)cc12,0.296 µM (active),
FC(F)c1nc2ccccc2n1-c1nc(N2CCOCC2)nc(N2CCOCC2)n1,1.48 µM (active),
CC(C=CC=C(C)C=CC1=C(C)CCCC1(C)C)=CC=CC=C(C)C=CC=C(C)C=CC1=C(C)CCCC1(C)C,,107% (inactive)
